Bioassay records from PubChem.
RORgamma inh: blocks mouse ROR gamma transcriptional activity; hit rate 5.4% among 310,000; P51450; Potency, µM (series often up to 53.6 µM), for the others: at the top dose activity change, negative = inhibition, most hits filed as inhibitors; Drosophila S2 Gal4-RORgamma UAS-luciferase reporter, 20 h; note: nearly all actives have a fitted effect of over 60% in size
Target sequence (P51450 whole entry, looked up, the tested form may be a part): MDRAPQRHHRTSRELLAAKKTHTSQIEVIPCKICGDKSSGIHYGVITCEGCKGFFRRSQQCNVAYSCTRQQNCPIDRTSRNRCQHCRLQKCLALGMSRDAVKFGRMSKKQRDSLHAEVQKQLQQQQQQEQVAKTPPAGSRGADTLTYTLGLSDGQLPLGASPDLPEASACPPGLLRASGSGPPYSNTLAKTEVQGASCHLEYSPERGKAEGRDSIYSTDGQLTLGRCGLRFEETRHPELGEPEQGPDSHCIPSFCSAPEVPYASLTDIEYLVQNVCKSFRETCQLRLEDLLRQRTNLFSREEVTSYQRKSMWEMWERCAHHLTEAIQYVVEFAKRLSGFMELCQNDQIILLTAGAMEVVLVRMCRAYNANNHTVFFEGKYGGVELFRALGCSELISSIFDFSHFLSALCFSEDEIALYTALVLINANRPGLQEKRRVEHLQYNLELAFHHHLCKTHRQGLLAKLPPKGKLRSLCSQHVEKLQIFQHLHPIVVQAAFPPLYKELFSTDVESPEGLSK
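Read-out: Photinus luciferase luminescence; inhibitors lower reporter signal. Insect Schneider cells with Gal4-ROR gamma fusion under metallothionein promoter, UAS reporter; 700 uM final copper sulfate induction, 20 hr, ambient temperature.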
DT40 TDP1 CPT: growth inhibition of DT40 Tdp1-/-;hTDP1 cells with camptothecin (screen for TDP1 inhibitors) | chicken DT40 Tdp1-/-;hTDP1 cells + 20 nM CPT, ATP luminescence, 48 h | Potency, µM (doses to about 46.2 µM), without a hit: top-dose activity change, negative = growth inhibition, hits mostly inhibitors | hit rate 12% among 420,000 | AID 686979; note: nearly all actives have a fitted effect of over 55% in size
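Chicken DT40 Tdp1-/- cells complemented with human TDP1, 400 cells/well, exposed to compounds plus 20 nM camptothecin for at least 48 h at 37 C; viability read as ATP content by CellTiter-Glo luminescence.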
TDP1 cell noCPT: qHTS for Inhibitors of human tyrosyl-DNA phosphodiesterase 1 (TDP1): qHTS in cells in absence of CPT. DT40 Tdp1-/- hTDP1 cells, no CPT, ATP luminescence, 48 h. Potency, µM (highest dose often 46.2 µM), without a hit: at the highest dose activity change, negative = growth inhibition, actives largely listed as inhibitors. hit rate 15% among 420,000; note: nearly all actives have a fitted effect of over 55% in size
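Cells were dispensed at 400 per well, compounds added by pin tool, plates incubated ≥48 hr at 37 °C, then CellTiter-Glo added for 30 min at room temperature before luminescence reading. Line: DT40 Tdp1-/- complemented with hTDP1; camptothecin omitted.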
TDP1 block: inhibitors of human tyrosyl-DNA phosphodiesterase TDP1. Q9NUW8. hit rate 0.28% among 350,000. Potency, µM (titrated, usually from 130 µM), without a hit: at the top dose activity change, negative = inhibition, usual class: inhibitors. recombinant TDP1, AlphaScreen DNA substrate cleavage. AID 485290; note: nearly all actives have a fitted effect of over 40% in size
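Tdp1 1 nM final; 15 min RT w/ cpd; substrate 15 nM, 5 min; beads 10 ug/ml, 10 min; AlphaScreen read. Neg ctrl: no enzyme.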
VP16 counter: Gal4-VP16 reporter inhibition counter-screen | hit rate 3.5% among 310,000 | Potency, µM (highest dose often 53.6 µM), without a hit: top-dose activity, negative = inhibition, actives largely listed as inhibitors | Drosophila S2 Gal4-VP16 UAS-luciferase, luminescence, 20 h;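 note: Gal4-VP16 expression switched on by copper sulfate through the metallothionein promoter; nearly all actives have a fitted effect of over 50% in size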
Starred values were filed as active, the others as inactive; [ ] = another dose, or the depositor's remark. Compounds with a hit are over-represented: about 19% of the library has one in this group of screens. Calls come from the whole dose curve; as a rule, active = well fitted curve in the direction sought with a large enough effect; inconclusive = small, poorly fitted or top-dose-only effect, or another doubt; inactive = no such curve, though single readings can be large; an effect the other way counts as inactive or inconclusive. % is set by controls: 0 for no effect and ±100 for the full control effect; potency is the fitted concentration of half-maximal effect.

CCNC(=S)N(CCc1c(C)[nH]c2ccc(F)cc12)Cc1cccnc1 was read as RORgamma inh 20%, DT40 TDP1 CPT inconclusive, TDP1 cell noCPT 26µM* and VP16 counter 9%.
`c1ccc(C2[C@H]3CN(Cc4cccnc4)[C@H](c4ccccc4)C34CC2(c2ccccc2)C4)cc1` (stereo not given in full) gave RORgamma inh -34%, DT40 TDP1 CPT inconclusive, TDP1 cell noCPT 15µM*, TDP1 block 15% and VP16 counter -6%.
For Cc1ccc(NC(=O)CSc2nnc(NC(=O)c3ccc(S(=O)(=O)N4CCOCC4)cc3)s2)cc1 the results were RORgamma inh -103%, DT40 TDP1 CPT -20%, TDP1 cell noCPT inconclusive, TDP1 block 1% and VP16 counter 32µM*.
`CN(C)CCNc1ncnc2c1ncn2[C@H]1CN(Cc2ccc(F)cc2)C[C@@H](CO)O1` gave DT40 TDP1 CPT -24% and TDP1 cell noCPT -18%.
Screening O=C(Oc1ccc[nH]c1=O)c1ccccc1 returned DT40 TDP1 CPT 11% and TDP1 cell noCPT -5%.
Screening Cn1cnc([N+](=O)[O-])c1Oc1ccccc1 returned RORgamma inh -16%, DT40 TDP1 CPT 18µM*, TDP1 cell noCPT inconclusive, TDP1 block 2% and VP16 counter -20%.
Clc1ccc(CNCCCSc2ncccn2)cc1 was read as RORgamma inh -1%, DT40 TDP1 CPT -82%, TDP1 cell noCPT inconclusive and VP16 counter 2%.
`COc1ccccc1-c1cc(-c2cc(Cl)ccc2O)n[nH]1` gave RORgamma inh -45%[10 µM], DT40 TDP1 CPT -4%, TDP1 cell noCPT -9%, TDP1 block 4% and VP16 counter -22%.
`COc1cccc(N2CCN(S(=O)(=O)c3c(C)[nH]c(C)c3C(=O)N3CCCCC3)CC2)c1` gave RORgamma inh -10%, DT40 TDP1 CPT -27%, TDP1 cell noCPT -51%, TDP1 block 4% and VP16 counter 1%.
For CCOC(=O)c1ccc(NC(=S)NCCc2ccc(OC)c(OC)c2)cc1 the results were RORgamma inh 10µM*, DT40 TDP1 CPT inconclusive, TDP1 cell noCPT inconclusive, TDP1 block 7% and VP16 counter inconclusive.
`COc1ccc(NC(=O)COc2cccc3c2OC(C)(C)C3)c(OC)c1` gave DT40 TDP1 CPT inconclusive, TDP1 cell noCPT 16µM* and TDP1 block -1%.
Screening COC(=O)c1cc(S(=O)(=O)N2CCC(c3ccccc3)C2)c[nH]1 (stereo not given) returned RORgamma inh 42%, DT40 TDP1 CPT 23µM*, TDP1 cell noCPT inconclusive, TDP1 block 1% and VP16 counter -13%.
`O=C(Nc1ccc(F)cc1)c1nc[nH]c1C(=O)Nc1ccccc1[N+](=O)[O-]` gave RORgamma inh inconclusive, DT40 TDP1 CPT inconclusive, TDP1 cell noCPT 1.3µM*, TDP1 block -3% and VP16 counter -11%.
Screening Cc1ccc(NC(=O)c2cc(S(=O)(=O)N(C)C3CCCCC3)ccc2F)cc1C returned DT40 TDP1 CPT 18µM*, TDP1 cell noCPT 18µM* and TDP1 block -3%.
CCOC(=O)CNC(=O)CSc1nnc(-c2c[nH]c3ccccc23)n1CC was read as RORgamma inh 11%, DT40 TDP1 CPT -3%, TDP1 cell noCPT -4%, TDP1 block -1% and VP16 counter -1%.
For O=C1NC[C@@H](c2ccccc2)OC(=O)[C@H](Cc2ccc(F)cc2)C/C=C\C[C@@H]1CC(=O)N(CCO)Cc1ccccc1 the results were DT40 TDP1 CPT inconclusive, TDP1 cell noCPT 23µM* and TDP1 block 1%.
Screening COc1cnc(-c2ccccn2)nc1NC(C)C returned RORgamma inh inconclusive, DT40 TDP1 CPT 0.13µM*, TDP1 cell noCPT 0.046µM*, TDP1 block 6% and VP16 counter -10%.
